Data taken from PubChem BioAssay AID977606 (Broad Institute, 2014).
In all, about 1,500 compounds went through this assay and about 430 (29%) were called active. Only a sample is shown. Entries with a potency or affinity are not part of this list. Values without a mark were called inactive. No rule for the calls is given here.

Experiment: glucose-independent GLuc insulin release activation – cell-based, INS-1E, Gaussia luciferase, luminescence, cherry-pick, counter-screen for glucose-dependent insulin secretion activators, dose response (AID 977606);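 also: 0% = median of neutral control wells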
Settings: INS-1E Gaussia luciferase insulin secretion, no glucose, 100% = twice neutral-control luminescence; series mostly up to 35 µM; activation: at the top concentration

Row | Structure (SMILES) | activation [%]
1 | COCCNc1nc(N2CCCCC2)c2cnn(C)c2n1 | 7.01
2 | COc1cc2c(cc1OC)C(Cc1ccc(O)cc1)NCC2 (centres undefined) | -1.37
3 | COc1cc2c(cc1OC)C(Cc1ccc(O)cc1)N(C)CC2 (centres undefined) | -9.53
4 | c1ccc(-c2nc(NCC3CC3)nc3ccsc23)cc1 | 7.35
5 | CN1CCCCC(NC(=O)c2ccccc2)C1=O (centres undefined) | 9.94
6 | Cc1nccn1-c1ncnc2sc3c(c12)CCCC3 | -5.65
7 | COc1ccccc1CSc1nc2c(c(=O)n(C)c(=O)n2C)n1C | -8.58
8 | COC(=O)c1ccc(CNC(=O)CCc2c[nH]c3ccccc23)cc1 | -10.2
9 | Cc1nnc2c(NCCC(C)C)nc3ccccc3n12 | -2.67
10 | CCOC(=O)c1nc(NCc2cccnc2)c2ccccc2n1 | -0.868
11 | Cn1c(=O)n(Cc2ccccc2Br)c2ccccc21 | 27.3
12 | CC(C)CCN1CC(O)=C(c2nc(-c3ccc(Cl)cc3)cs2)C1=N | 4.45
13 | C=CCNc1cc(C)oc(=O)c1C(=O)CCC | -6.6
14 | COc1ccccc1Cn1c(=O)oc2ccccc21 | 1.4
15 | COc1ccccc1CNS(=O)(=O)c1cc(-c2cc(C)no2)ccc1C(C)C | -7.45
16 | COc1ccc(CNC(=O)C2Cc3c(-c4cccc(F)c4)ccnc3O2)cc1OC (centres undefined) | -55.6
17 | COc1ccc(CN2CCOC2=O)cc1OC | -14.9
18 | COC(=O)[C@]1(Cc2ccccc2)N[C@H](CN(C)C(=O)Nc2ccc(C)cc2)[C@@H]2C(=O)N(C)C(=O)[C@@H]21 | -4.45
19 | CCNc1nc(NC(C)C)nc(N(C)C#N)n1 | -1.68
20 | CC1CN(S(=O)(=O)c2cc(C(=O)NC(C)c3cccnc3)ccc2Cl)CC(C)O1 (centres undefined) | -5.54
21 | COc1cc2c(cc1OC)[C@H](C)N(C(=O)NCc1ccccc1)CC2 | -7.31
22 | CC(=O)Nc1nc(C)nc(-c2ccccc2OC(C)=O)n1 | 25.7
23 | CCOC1=C2[C@H](c3ccc(C)cc3)N(S(=O)(=O)c3ccc(C)cc3)C[C@H]2n2c(=O)n(-c3ccccc3)c(=O)n2C1 | 0.601

Row | Structure (SMILES) | activation [%]
24 | Cc1ccc(C(CC(=O)O)NC(=O)c2ccc(S(=O)(=O)N3CC(C)OC(C)C3)cc2)cc1 (centres undefined) | -15.2
25 | CC(=O)c1cccc(-c2csc3ncnc(Sc4nnnn4C)c23)c1 | 1.21
26 | CN1C(=O)NC(c2ccc(O)cc2)C2=C1CN(c1ccccc1)C2=O (centres undefined) | -1.76
27 | Cc1ccc(NC(=O)c2ccccc2-c2ccccc2C(=O)O)cc1C | 2.93
28 | O=C(CC(NC(=O)c1ccccc1)c1ccccc1)Nc1cccc2ccccc12 (centres undefined) | -12.6
29 | C=C(C)C1Cc2c(C)nn(-c3cccc4cccnc34)c2C1 (centres undefined) | 6.7
30 | O=C(COc1ccc(Cl)cc1)NCCS(=O)(=O)N1CCN(c2ccccc2F)CC1 | -13.2
31 | O=C(COc1cccc2c1CCNC2=O)NC1CCCCC1 | -5.65
32 | COc1ccc(CN(C)C(=O)CCN=C2NS(=O)(=O)c3ccccc32)c(OC)c1 | 3.04
33 | CC(C)CC(=O)Nc1cccc(-c2nc3ncccc3o2)c1 | -8.91
34 | COc1ccc(Cc2nnc(NC(=O)Cc3cccs3)s2)cc1OC | 25.7
35 | CCOC(=O)c1c(C)[nH]c(C(C)=NNC(=O)c2cccs2)c1C | -3.52
36 | CCOC(=O)c1oc2ccccc2c1NC(=O)c1ccco1 | 4
37 | CCCCOc1ccc(SCCCN2CCOCC2)cc1 | 53.8
38 | C/C(=N\NC(=O)CO/N=C(\C)c1cccs1)c1ccc(N)cc1 | -3.9
39 | Cc1ccnc(NS(=O)(=O)c2ccc(NC(=O)CCc3ccccc3)cc2)n1 | 4.42
40 | FC(F)(F)c1ccc(Cl)c(-n2c(Cc3cccs3)n[nH]c2=S)c1 | -10.4
41 | COc1ccc(CNC(=O)C2Cc3c(-c4ccccc4)ccnc3O2)cc1OC (centres undefined) | 11
42 | O=C(OC1CCOC1=O)c1cc(-c2ccc(Cl)cc2)nc2ccccc12 (centres undefined) | 8.02
43 | COc1ccc(C2CNC(=O)C2)cc1OC1CCCC1 (centres undefined) | -4.37
44 | O=S(=O)(NCc1ccccc1)c1ccc(S(=O)(=O)N2CCCCC2)cc1 | -3.85
45 | CCCn1c(O)c(N=NC(=O)c2cccnc2)c2cc(Br)ccc21 | -27
46 | COc1ccc(C(=O)N=C2CCC(C#N)=C3c4cc(OC)c(OC)cc4CCN23)cc1 | -15

Row | Structure (SMILES) | activation [%]
47 | C=CCN=c1sc(C(=O)OC)cc(=O)n1CC=C | -3.79
48 | CC(=O)C(C)n1c(CN(C)Cc2ccccc2)nc2c1c(=O)n(C)c(=O)n2C (centres undefined) | -4.37
49 | COC(=O)C1CCN(c2cc(Cl)nc(N)n2)CC1 | -11
50 | O=C(Nc1ccc(Br)cc1)c1cc2ccccn2n1 | 7.83
51 | O=C(NC(=S)NCC1CCCO1)c1ccc(Cl)cc1Cl (centres undefined) | 0.701
52 | COc1ccc(C(=O)Nc2ccccc2C(=O)NCC2CCCO2)cc1 (centres undefined) | 5.62
53 | COC(=O)c1c(C)oc(C)c1S(=O)(=O)Nc1ccc(C(C)C)cc1 | -3.18
54 | COc1ccc(/C=C/c2noc(-c3ccccc3OC(C)=O)n2)cc1 | 4.45
55 | CCCCc1[nH]c(=O)c(C#N)c2c1CCCC2 | -9.04
56 | COC(=O)c1ccc(Oc2ccc(C(F)(F)F)cn2)cc1 | 4.53
57 | c1cc2c(cc1CN1CCN(C3CCCCCC3)CC1)OCO2 | 1.19
58 | CCOc1ncccc1C(=O)NNC(=O)c1ccccc1-n1cccc1 | -4.2
59 | CCOc1ncccc1C(=O)NCc1ccc(C)cc1 | 4.91
60 | O=C(c1cccs1)N(Cc1ccccn1)Cc1ccco1 | -8.86
61 | COc1ccc2nc(CCN(C)C(=O)C3CCC(=O)N(Cc4cccc(F)c4)C3)[nH]c2c1 (centres undefined) | -15.1
62 | CC1(C)CCCC(C)(C)N1CC(O)COCCOc1ccc(Br)cc1 (centres undefined) | 0.686
63 | Cc1ccc2c(c1)CCCN2C(=O)c1ccc2c(c1)OCO2 | 1.47
64 | CN(C(=O)c1ccc2c(c1)SC1=NS(=O)(=O)CCN12)C(c1ccccc1)c1ccccc1 | -6.46
65 | CCOc1ccc(CCNC(=O)Cn2ccc3ccccc3c2=O)cc1OCC | -1.1
66 | COc1cc(CN(C)c2ccc(S(=O)(=O)N3CCCC3)cn2)ccc1OC(F)F | 1.77
67 | CC(C)(C)C1=Nn2c(nnc2C2CCCCC2)SC1 | 11.8
68 | COc1ccc(CCNC(=O)CCC(=O)c2cccs2)cc1OC | -22.3
69 | COc1ccc(C2CC(=O)C(c3ccc(C)cc3)=CN2Cc2ccccc2)cc1 (centres undefined) | -10.9

Row | Structure (SMILES) | activation [%]
70 | CCN1CCN(c2nnc(-c3ccccc3)c3ccccc23)CC1 | -5.54
71 | CCn1cc(C(=O)O)c(=O)c2cc(F)c(N3CCN(C(=S)NC(=O)c4cccc(C)c4)CC3)cc21 | -18
72 | CCOC(=O)c1nn(-c2ccccc2)c2nc(Nc3ccccc3)cc(=O)n12 | -13.5
73 | CC1CC1C(=O)Nc1cc(C(F)(F)F)ccc1N1CCOCC1 (centres undefined) | -7.62
74 | O=C(N=C1SC2CS(=O)(=O)CC2N1c1ccc(F)c(Cl)c1)C1CC1 (centres undefined) | 13.8
75 | CCCc1nc(-c2cc3cc(C)ccc3[nH]c2=O)no1 | 43.8
76 | CC(=O)N1CCN(c2nnc(-c3ccc(C)cc3)c3ccccc23)CC1 | -0.606
77 | Cc1ccc(-c2ccc([C@@H]3[C@@H]4CN(Cc5ccccc5F)C[C@H]3N4)cc2)cc1 | 5.14
78 | CC1Oc2ccccc2N(Cc2cccc(F)c2)C1=O (centres undefined) | 11.7
79 | O=c1c2sccc2n(Cc2cccc(F)c2)c(=O)n1-c1ccc(F)cc1 | -6.27
80 | COc1ccc(CN(C)C(=O)COc2cccc(-n3cnnn3)c2)cc1OC | 9.02
81 | COc1cc(/C=N/NC(=O)CNC(=O)c2cccs2)ccc1O | 0.237
82 | O=C(Nc1ccc(F)cc1)C1COc2ccccc2O1 (centres undefined) | -15.7
83 | CN(C(=O)c1ccc(C#N)cc1)c1nnc(-c2cnccn2)s1 | -8.7
84 | CC(C)CCn1c(=O)c2ccccc2n2c(CN3CCOCC3)nnc12 | 8.19
85 | O=C(NC(=S)Nc1cccc2[nH]ncc12)c1ccccc1 | -4.69
86 | COc1ccc(C(=O)/C=C2/c3ccccc3CC(C)(C)N2C)cc1OC | 16.4
87 | Nc1[nH]c(C(=O)c2ccccc2)c(-c2ccncc2)c1C(=O)NCc1cccc2ccccc12 | -26.7
88 | COc1cc(CN2CCC(n3nccc3NC(=O)C3CCOC3)CC2)ccc1F (centres undefined) | -17.1
89 | COc1ccc(C(=O)c2ccc(OC)c(OC)c2)cc1 | -2.11
90 | COc1ccc(C(=O)c2cnc[nH]2)cc1OC | -0.483
91 | COc1ccc(-c2nc(N)ncc2-c2ccc(OC)c(OC)c2)c(O)c1 | 10.8
92 | COc1ccc(C(=O)O/N=C(\N)c2ccc(OC)c(OC)c2)cc1 | -1.47

Row | Structure (SMILES) | activation [%]
93 | c1ccc(-c2nnc3n2-c2ccccc2SC3)cc1 | 0.882
94 | COCCOC(=O)C1=C(C)NC(=O)N(C(C)=O)C1c1ccc(Cl)cc1 (centres undefined) | -0.928
95 | Cc1cc2nc(-c3ccc(Cl)cc3)c(Cc3ccsc3)n2c(C)c1Br | -6.36
96 | CCn1c(C)nc2cc(S(=O)(=O)C(F)(F)F)ccc21 | -6.94
97 | COc1cc2[nH]c3c(Cl)ncnc3c2cc1OC | -0.758
98 | COc1ccc(CC(=O)O/N=C(\N)c2ccccc2)cc1OC | -0.902
99 | COc1ccc(/C=N/NC(=O)CCOc2ccccc2C)cc1OC | 11.2
100 | COc1ccc(/C=N/NC(=O)Cn2nnc3ccccc32)cc1OC | -12.4
101 | CNS(=O)(=O)c1ccc2c3c(cccc13)C(=O)N2 | 3.01
102 | CCOC(=O)c1c(N)c(C#N)c2n1CCCC2 | -4.2
103 | COc1ccc(CC(=O)OCC(=O)N2CCCc3ccccc32)cc1OC | 0.376
104 | COc1ccc(C2=NOC(C(=O)Nc3cccnc3)C2)cc1OC (centres undefined) | 9.59
105 | O=S(=O)(c1ccc(Cl)nc1)N1CCc2ccccc21 | -0.653
106 | COc1ccc(NC(=O)C2CCCN2S(=O)(=O)c2ccc3c(c2)CC(C)N3C(C)=O)cc1OC (centres undefined) | -7.94
107 | CCOC(=O)c1sc2ncn(/N=C/c3cccnc3)c(=O)c2c1C | -12.6
108 | COc1cc(C(=O)Nc2ccn(C)n2)ccc1OC(F)F | 7.47
109 | O=c1c2ccccc2nc(-c2ccco2)n1/N=C/c1ccco1 | -8.39
110 | O=c1c2ccccc2nc(-c2ccco2)n1Cc1ccccc1 | -3.55
111 | O=C([C@H]1O[C@@H](n2ccc(=O)[nH]c2=O)[C@H](O)[C@@H]1O)N1CCN(c2ccc(Cl)cn2)CC1 | 68.2
112 | Cc1nc2ccccc2c(=O)n1CCCN1CCOCC1 | -11.5
113 | CCCn1nc(C(=O)NC2CC2)c2ccccc2c1=O | -5.12
114 | CCOCCCn1c(SCc2ccccc2)nnc1-c1ccncc1 | 6.18
